Data from PubChem BioAssay AID1159580 (chemical genetic matrix, 2015).
Out of some 5,500 compounds screened, about 2,000 (36%) were called active. About 18% were inconclusive and are not listed. No stated cut-off is given here; in the data, active means normalized growth mostly below about 0.91 (no sharp cut-off); inconclusive means no clear call, values can overlap the other calls; inactive means mostly above about 0.92. This is one part of the list.

Test: chemical genetic growth profiling, strain panel (AID 1159580);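 further: tested at 20 µM; growth read once vehicle control cultures reached saturation at 30 °C; 1 = growth at the plate median or of vehicle wells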
Details: S. cerevisiae deletion strains, growth OD

Measured: normalized growth

Clc1cccc(Cl)c1C1CC(c2ccccc2)=Nc2ccccc2S1 (stereo unspecified)
inactive: locus YAR019C, strain CDC15, stronger effect = lower value 0.986 | locus YBL105C, strain PKC1, stronger effect = lower value 0.986 | locus YBR135W, strain CKS1, stronger effect = lower value 0.993 | locus YBR136W, strain MEC1, stronger effect = lower value 0.962 | locus YBR160W, strain CDC28, stronger effect = lower value 0.988 | locus YDL017W, strain CDC7, stronger effect = lower value 0.98 | locus YDL028C, strain MPS1, stronger effect = lower value 0.99 | locus YDL101C, strain DUN1, stronger effect = lower value 0.984 | locus YDL108W, strain KIN28, stronger effect = lower value 0.989 | locus YDL132W, strain cdc53, stronger effect = lower value 0.994 | locus YDL214C, strain PRR2, stronger effect = lower value 0.978 | locus YDR052C, strain DBF4, stronger effect = lower value 0.982 | locus YDR054C, strain cdc34, stronger effect = lower value 0.978 | locus YDR226W, strain ADK1, stronger effect = lower value 0.982 | locus YDR477W, strain SNF1, stronger effect = lower value 0.979 | locus YER123W, strain YCK3, stronger effect = lower value 0.981 | locus YER133W, strain GLC7, stronger effect = lower value 0.981 | locus YFL009W, strain cdc4, stronger effect = lower value 0.989 | locus YFL029C, strain CAK1, stronger effect = lower value 0.98 | locus YFR003C, strain YPI1, stronger effect = lower value 0.989 | locus YFR019W, strain FAB1, stronger effect = lower value 0.986 | locus YFR028C, strain CDC14, stronger effect = lower value 0.985 | locus YGR040W, strain KSS1, stronger effect = lower value 0.967 | locus YGR052W, strain FMP48, stronger effect = lower value 1.07 | locus YGR092W, strain DBF2, stronger effect = lower value 0.989 | locus YHR030C, strain SLT2, stronger effect = lower value 0.987 | locus YHR079C, strain IRE1, stronger effect = lower value 0.992 | locus YHR082C, strain KSP1, stronger effect = lower value 1.02 | locus YHR205W, strain SCH9, stronger effect = lower value 0.936 | locus YIL147C, strain SLN1, stronger effect = lower value 0.981 | locus YJL095W, strain BCK1, stronger effect = lower value 1 | locus YJL128C, strain PBS2, stronger effect = lower value 0.958 | locus YJL157C, strain FAR1, stronger effect = lower value 0.988 | locus YJR016C, strain ILV3, stronger effect = lower value 0.992 | locus YJR066W, strain TOR1 (second series), stronger effect = lower value 0.95 | locus YJR066W, strain TOR1, stronger effect = lower value 0.991 | locus YKL048C, strain ELM1, stronger effect = lower value 0.982 | locus YKL067W, strain YNK1, stronger effect = lower value 0.974 | locus YKL101W, strain HSL1, stronger effect = lower value 0.966 | locus YKL193C, strain SDS22, stronger effect = lower value 0.991 | locus YKL203C, strain TOR2, stronger effect = lower value 1.02 | locus YLR113W, strain HOG1, stronger effect = lower value 0.93 | locus YLR133W, strain CKI1, stronger effect = lower value 0.977 | locus YLR403W, strain SFP1, stronger effect = lower value 0.973 | locus YML070W, strain DAK1, stronger effect = lower value 0.981 | locus YMR001C, strain CDC5, stronger effect = lower value 0.986 | locus YMR205C, strain PFK2 (second series), stronger effect = lower value 0.979 | locus YMR277W, strain FCP1, stronger effect = lower value 0.991 | locus YNL006W, strain LST8, stronger effect = lower value 0.995 | locus YNL020C, strain ARK1, stronger effect = lower value 0.985 | locus YNL161W, strain CBK1, stronger effect = lower value 0.981 | locus YNL183C, strain NPR1, stronger effect = lower value 0.997 | locus YNL207W, strain RIO2, stronger effect = lower value 0.985 | locus YNL222W, strain SSU72, stronger effect = lower value 0.995 | locus YNL307C, strain MCK1 (second series), stronger effect = lower value 0.999 | locus YOL078W, strain AVO1, stronger effect = lower value 0.99 | locus YOL136C, strain PFK27, stronger effect = lower value 0.973 | locus YOR061W, strain CKA2, stronger effect = lower value 0.978 | locus YOR119C, strain RIO1, stronger effect = lower value 0.997 | locus YOR231W, strain MKK1, stronger effect = lower value 0.988 | locus YOR329C, strain SCD5, stronger effect = lower value 0.978 | locus YPL031C, strain PHO85, stronger effect = lower value 0.982 | locus YPL153C, strain RAD53, stronger effect = lower value 0.982 | locus YPL204W, strain HRR25, stronger effect = lower value 0.99 | locus YPL209C, strain IPL1, stronger effect = lower value 0.988 | locus YPL256C, strain CLN2, stronger effect = lower value 0.947 | locus YPR025C, strain CCL1, stronger effect = lower value 0.987 | locus YPR106W, strain ISR1, stronger effect = lower value 0.981 | locus YPR111W, strain DBF20, stronger effect = lower value 0.983 | strain NNK1, stronger effect = lower value 0.99 | strain TSCII, stronger effect = lower value 0.986
